Screening results: PubChem BioAssay, several laboratories
Sampled rows, rich in hits. Any-hit rate of the full collection: about 32%.
CYP2C19 inh = inhibitors of human CYP2C19; P33261; CYP2C19 Supersomes, luciferin-H EGE luminescence, 30 min; inhibition, % at 5 µM; actives 21% (n = 96,000); AID 778;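 active = CYP2C19 inhibition above a set limit at 5 µM in the primary screen, cut at about 50% in these data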;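 also: plate controls were negative control wells for no effect and 2.5 mM tranylcypromine positive control for full effect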
PostGolgi ctrl = inhibits growth of the yeast control strain; inhibition, % at 10 µM; actives 5% (n = 98,000); efflux-deficient yeast background strain, growth absorbance A615, 16 h
CYP2C9 inhib = inhibitors of human CYP2C9; AID 777; actives 20% (n = 96,000); CYP2C9 Supersomes, luciferin-H conversion, luminescence; inhibition, % at 5 µM;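 active = blocking of liver enzyme CYP2C9 beyond about 50% at 5 µM, limit read from the data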
Target sequence (P11712 whole entry, looked up): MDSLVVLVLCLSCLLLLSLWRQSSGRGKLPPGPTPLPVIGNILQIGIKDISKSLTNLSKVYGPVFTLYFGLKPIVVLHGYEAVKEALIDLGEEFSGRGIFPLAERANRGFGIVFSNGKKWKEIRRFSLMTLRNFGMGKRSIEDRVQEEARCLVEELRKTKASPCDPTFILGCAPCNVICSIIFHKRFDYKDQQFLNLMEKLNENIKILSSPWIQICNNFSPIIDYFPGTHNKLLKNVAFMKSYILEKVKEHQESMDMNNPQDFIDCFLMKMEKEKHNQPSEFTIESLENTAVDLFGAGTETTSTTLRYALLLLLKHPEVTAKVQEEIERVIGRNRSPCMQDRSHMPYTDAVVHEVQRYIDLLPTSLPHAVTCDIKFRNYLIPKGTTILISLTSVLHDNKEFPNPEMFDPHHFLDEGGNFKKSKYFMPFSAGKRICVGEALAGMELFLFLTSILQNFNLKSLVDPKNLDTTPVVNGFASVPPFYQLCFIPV
PostGolgi yeast = growth inhibition of a yeast mutant, post-Golgi transport screen. post-Golgi transport phenotypic cell assay. AID 739. inhibition, % at 10 µM. actives 0.9% (n = 98,000);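 also: yeast cells grown in 1536-well plates; yeast grown about 18 h at 30C before absorbance read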
CYP2C9 act = activators of human CYP2C9. P11712. recombinant CYP2C9, luciferin-H conversion, luminescence; active compounds read high; factor 1 = untreated enzyme, 0 = blocked. activation factor at 5 µM. actives 1.4% (n = 96,000);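 active = activation factor of 2 or more for CYP2C9 at a 5 µM dose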;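 also: 0 = sulfaphenazole-blocked wells and 1 = vehicle-only wells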
CYP2C19 activ = activators of human cytochrome P450 2C19. recombinant CYP2C19, luciferin-H EGE luminescence; active compounds read high; 0 = fully inhibited enzyme, 1 = untreated enzyme. activation factor at 5 µM. 96,000 tested, under 10 active. P33261;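 active = activation factor of at least 2 at 5 µM in the primary screen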;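 also: 0 = wells with 2.5 mM tranylcypromine and 1 = vehicle-only wells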
Starred values were filed as active, the others as inactive. Rule as the data show it, unless noted: active = inhibition above about 30%; inactive = the rest.

Screening CCOC(=O)c1sc(NC(=O)Nc2ccc(Cl)cc2)cc1C returned CYP2C19 inh 42, PostGolgi ctrl 62*, CYP2C9 inhib 18, PostGolgi yeast 3, CYP2C9 act 0.8 and CYP2C19 activ 0.6.
For C/C(=N/NC(N)=S)c1ccccc1[N+](=O)[O-] the results were CYP2C19 inh -1, PostGolgi ctrl 4, CYP2C9 inhib -3, PostGolgi yeast -1, CYP2C9 act 1 and CYP2C19 activ 1.
`CCC(=O)N1CCN(c2ccc(NC(=O)c3c(F)c(F)c(OC)c(F)c3F)cc2)CC1` gave CYP2C19 inh 0, PostGolgi ctrl 6, CYP2C9 inhib 15, PostGolgi yeast -5, CYP2C9 act 0.8 and CYP2C19 activ 1.
`Cc1cccc(-c2cc(C(=O)Nc3sc(C)c(C)c3C(N)=O)c3ccccc3n2)c1` gave CYP2C19 inh 0, PostGolgi ctrl -1, CYP2C9 inhib 69*, PostGolgi yeast 2, CYP2C9 act 0.3 and CYP2C19 activ 1.
Screening COc1ccc(OC)c(NC(=O)C2CCCN(S(=O)(=O)c3cccc4nsnc34)C2)c1 (stereo not given) returned CYP2C19 inh 67*, PostGolgi ctrl 9, CYP2C9 inhib 34, PostGolgi yeast 0, CYP2C9 act 0.7 and CYP2C19 activ 0.3.
`CC(C)(C)C(=O)NC1CCN(C(=O)N2CCCC2)CC1` gave CYP2C19 inh 53*, PostGolgi ctrl 13, CYP2C9 inhib 6, PostGolgi yeast -1, CYP2C9 act 0.9 and CYP2C19 activ 0.5.
Screening COc1cccc(N2CCN(Cc3ccsc3)CC2)c1 returned CYP2C19 inh 91*, PostGolgi ctrl -5, CYP2C9 inhib 50*, PostGolgi yeast 3, CYP2C9 act 0.5 and CYP2C19 activ 0.1.
Screening CCCNC(=O)CN1C(=O)NC2(CCCc3cc(OC)ccc32)C1=O (stereo not given) returned CYP2C19 inh 3, PostGolgi ctrl -6, CYP2C9 inhib -15, PostGolgi yeast -2, CYP2C9 act 1.1 and CYP2C19 activ 1.
`Cc1nnc(SCC(=O)N2CC(=O)Nc3ccccc32)n1-c1ccccc1` gave CYP2C19 inh 1, PostGolgi ctrl 10, CYP2C9 inhib -6, PostGolgi yeast 6, CYP2C9 act 1.1 and CYP2C19 activ 1.
`Cc1ccc(S(=O)(=O)Nc2nonc2C)cc1` gave CYP2C19 inh -10, PostGolgi ctrl 6, CYP2C9 inhib 13, PostGolgi yeast 1, CYP2C9 act 0.9 and CYP2C19 activ 1.1.
`COC(=O)CCCCCC(CCC(=O)OC)NC(C)=O` (stereo not given) gave CYP2C19 inh -1, PostGolgi ctrl -9, CYP2C9 inhib 6, PostGolgi yeast -3, CYP2C9 act 0.9 and CYP2C19 activ 1.
COc1ccccc1NC(=O)CCN1CCN(Cc2ccccc2)CC1 was read as CYP2C19 inh 24, PostGolgi ctrl 8, CYP2C9 inhib 57*, PostGolgi yeast 4, CYP2C9 act 0.4 and CYP2C19 activ 0.8.
Screening Cc1cccc(C)c1NC(=O)c1sccc1SCC#N returned CYP2C19 inh 26, PostGolgi ctrl 18, CYP2C9 inhib 5, PostGolgi yeast 21, CYP2C9 act 0.9 and CYP2C19 activ 0.7.
`CCCN(Cc1cc2ccc(C)cc2[nH]c1=O)S(=O)(=O)c1ccccc1` gave CYP2C19 inh 36, PostGolgi ctrl 36*, CYP2C9 inhib 97*, PostGolgi yeast 8, CYP2C9 act 0 and CYP2C19 activ 0.6.
For CCOc1cc(CNc2ccc3c(c2)OCCO3)cc(Br)c1OC the results were CYP2C19 inh 94*, PostGolgi ctrl 2, CYP2C9 inhib 84*, PostGolgi yeast -7, CYP2C9 act 0.2 and CYP2C19 activ 0.1.
O=C(c1cnccn1)N1CCN(c2ccccc2)CC1 was read as CYP2C19 inh 53*, PostGolgi ctrl 25, CYP2C9 inhib -6, PostGolgi yeast -1, CYP2C9 act 1.1 and CYP2C19 activ 0.5.
For Cc1cccc(OCCSCc2nc3ccccc3[nH]2)c1 the results were CYP2C19 inh 72*, PostGolgi ctrl 23, CYP2C9 inhib 61*, PostGolgi yeast 2, CYP2C9 act 0.4 and CYP2C19 activ 0.3.
Screening Cc1ccc(C(=O)/C=C/c2ccccc2)o1 returned CYP2C19 inh 69*, PostGolgi ctrl 7, CYP2C9 inhib 57*, PostGolgi yeast -1, CYP2C9 act 0.4 and CYP2C19 activ 0.3.
O=C(Nc1ccc(-n2cnnn2)cc1)C1CCCCC1 was read as CYP2C19 inh 33, PostGolgi ctrl 6, CYP2C9 inhib 31, PostGolgi yeast -5, CYP2C9 act 0.7 and CYP2C19 activ 0.7.
Screening O=C(C1CCC1)N1CCc2cc(S(=O)(=O)NCCN3CCN(c4ccccc4F)CC3)ccc21 returned CYP2C19 inh 48, PostGolgi ctrl 38*, CYP2C9 inhib 59*, PostGolgi yeast -1, CYP2C9 act 0.4 and CYP2C19 activ 0.5.
O=C(CCN1CCN(c2ccccc2F)CC1)Nc1ccc2c(c1)OCO2 was read as CYP2C19 inh 71*, PostGolgi ctrl 2, CYP2C9 inhib 88*, PostGolgi yeast 1, CYP2C9 act 0.1 and CYP2C19 activ 0.3.
COc1ccc(S(=O)(=O)n2nc(OC(=O)c3cccs3)cc2N)cc1 was read as CYP2C19 inh 18, PostGolgi ctrl 10, CYP2C9 inhib 73*, PostGolgi yeast -3, CYP2C9 act 0.3 and CYP2C19 activ 0.8.
For CCc1ccc2[nH]c(=O)c(CN(CCCN3CCOCC3)C(=O)Nc3cccc(Cl)c3)cc2c1 the results were CYP2C19 inh 32, PostGolgi ctrl 2, CYP2C9 inhib 23, PostGolgi yeast 23, CYP2C9 act 0.8 and CYP2C19 activ 0.7.
`O=C1CC(c2ccco2)CC2=C1C=Nc1ccccc1N2` (stereo not given) gave CYP2C19 inh 63*, PostGolgi ctrl 8, CYP2C9 inhib 76*, PostGolgi yeast -5, CYP2C9 act 0.2 and CYP2C19 activ 0.4.
`CCN(CC)c1cc(C)c2cc(NC(=O)CNC(C)=O)ccc2n1` gave CYP2C19 inh -2, PostGolgi ctrl 33*, CYP2C9 inhib 14, PostGolgi yeast 18, CYP2C9 act 0.9 and CYP2C19 activ 1.
For Cc1[nH]c(C)c2c(=O)n(-c3ccccc3)ncc12 the results were CYP2C19 inh 6, PostGolgi ctrl 2, CYP2C9 inhib 4, PostGolgi yeast 7, CYP2C9 act 1 and CYP2C19 activ 0.9.
`CC(C)(CNC(=O)c1cccs1)CNC(=O)c1cccs1` gave CYP2C19 inh 58*, PostGolgi ctrl 10, CYP2C9 inhib 86*, PostGolgi yeast 3, CYP2C9 act 0.1 and CYP2C19 activ 0.4.
Screening CCn1c(SCC(=O)N2CCc3ccccc32)nnc1-c1ccncc1 returned CYP2C19 inh 63*, PostGolgi ctrl 2, CYP2C9 inhib 14, PostGolgi yeast 2, CYP2C9 act 0.9 and CYP2C19 activ 0.4.
`Cc1ccc(NS(=O)(=O)c2cccc(C(=O)n3ncc(C#N)c3N)c2)c(C)c1` gave CYP2C19 inh 27, PostGolgi ctrl 15, CYP2C9 inhib 51*, PostGolgi yeast -1, CYP2C9 act 0.5 and CYP2C19 activ 0.7.
Screening CCOc1ccc(NC(=O)CN(C)S(=O)(=O)c2cccs2)cc1 returned CYP2C19 inh 20, PostGolgi ctrl 11, CYP2C9 inhib -32, PostGolgi yeast 0, CYP2C9 act 1.3 and CYP2C19 activ 0.8.
